The supplement of paper PMC7411640
Structures can show the parent of a compound that is named as a salt.

Tested on: MDA-MB-468
Assay: phospho-S6 immunofluorescence (DAPI-normalised), per-plate z-score; higher = higher phospho-S6 signal (less pathway suppression)
Settings: 24 h
Description: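 GPCR-targeted compound library (MedChemExpress HY-L006) tested on MDA-MB-468 PTEN-null TNBC cells in 384-well plates at 0.1, 1 or 10 uM, combined with vehicle, GDC0941 450 nM or lapatinib 1 uM, for 24 h. Phospho-S6 (S240/244) immunofluorescence normalised to DAPI and expressed as a per-plate z-score; values are the mean of biological triplicates.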

Compound | phospho-S6 immunofluorescence (z-score) (co-treatment: GDC0941 450 nM) | phospho-S6 immunofluorescence (z-score) (co-treatment: lapatinib 1 uM) | phospho-S6 immunofluorescence (z-score) (co-treatment: vehicle)
O=S(=O)(O)c1cc(O)ccc1O [Ethamsylate] (compound 10 µM) | 0 | -0.05 | 0.76
O=C(c1ccc(OCCCc2c[nH]cn2)cc1)C1CC1 [Ciproxifan (maleate)] (compound 10 µM) | -0.58 | -0.62 | 0.21
COCCCN1CCC(NC(=O)c2cc(Cl)c(N)c3c2OCC3)CC1 [Prucalopride (succinate)] (compound 10 µM) | -1.08 | -0.3 | -1.84
C#CCOc1ccc2c(c1)c(-c1ccc(C(C)C)cc1)nc(=O)n2C(C)C [Calcium-Sensing Receptor Antagonists I] (compound 10 µM) | -3.51 | -4.39 | -4.18
CCOC(=O)N1CCC(NCCNC(=O)c2ccccc2C)CC1 (compound 10 µM) | 0.96 | -0.15 | 1.13
OC(CCN1CCCCC1)(c1ccccc1)C1CC2C=CC1C2 (configuration not stated) [Biperiden (Hydrochloride)] (compound 10 µM) | -1.68 | -0.97 | -1.56
CC(C)C[C@H](NC(=O)CNC(=O)[C@H](Cc1ccc(O)cc1)NC(=O)[C@H](CO)NC(=O)[C@H](Cc1c[nH]c2ccccc12)NC(=O)[C@H](Cc1cnc[nH]1)NC(=O)[C@@H]1CCC(=O)N1)C(=O)N[C@@H](CCCNC(=N)N)C(=O)N1CCC[C@H]1C(=O)NCC(N)=O [Gonadorelin (acetate)] (compound 10 µM) | -0.45 | 0.57 | 0.07
NCCc1c[nH]cn1 [Histamine] (compound 10 µM) | 0 | 1.34 | 0.58
CN1CCC[C@@H]1CCO[C@](C)(c1ccccc1)c1ccc(Cl)cc1 [Clemastine (fumarate)] (compound 10 µM) | 0.73 | -3.01 | 1.46
C[C@]12C=CC(=O)C=C1CC[C@H]1[C@@H]3C[C@@H](O)[C@](O)(C(=O)CO)[C@@]3(C)C[C@H](O)[C@@]12F [Triamcinolone] (compound 10 µM) | 0.04 | 0.82 | 0.94
O=C(c1ccc(F)cc1)N1CCC[C@H](c2nc(-c3ccc(F)cc3)no2)C1 (compound 10 µM) | -2.64 | -3.29 | -2.93
CN(C)CCN1C(=O)c2cccc3cc(NC(N)=O)cc(c23)C1=O (compound 10 µM) | 1.29 | 7.09 | 0.12
Cc1cc(NC(=O)Nc2ccc(N(C)C)cc2)c2cc(F)cc(F)c2n1 (compound 10 µM) | -2.07 | -0.1 | -2.06
CC(C)Cc1ccc([C@@H](C)C(=O)NS(C)(=O)=O)cc1 [Reparixin (L-lysine salt)] (compound 10 µM) | -1.6 | -1.46 | -0.67
